Measured values reported in PubChem BioAssay (EPA / NIEHS).
Records with an inconclusive call do not appear. More than one record can exist for a structure, and the calls need not agree. Calls of active or inactive are those of the source. Rule for the calls, unless noted: active = hit-call score of the fitted dose curve at least 0.9, where 1 is the maximum; inactive = score below 0.9.

What was measured:
[1] = read-out: Interleukin-8 (IL8), CXCL8 (gene 3576); assay: BSK_3C_IL8: BioMAP Diversity Plus: 3C Assay for Interleukin-8 (IL8) Biomarker Activity (AID 2283020); settings: primary human endothelial cells (HUVEC); actives raise or lower the signal
How it was run: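 ELISA read-out of IL-8 from human umbilical vein endothelium, measured 24 h after chemical dosing. Activity is expressed relative to DMSO negative control, with both increases and decreases fitted.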

[2] = read-out: Monokine induced gamma interferon (MIG), CXCL9 (gene 4283); assay: BSK_3C_MIG: BioMAP Diversity Plus: 3C Assay for Monokine induced gamma interferon (MIG) Biomarker Activity (AID 2283021); settings: primary human endothelial cells (HUVEC); actives raise or lower the signal;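 for AC50: MIG protein level measured by immunoassay in the treated endothelial cultures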
How it was run: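 Read-out is ELISA detection of MIG on human umbilical vein endothelial cells, taken 24 h after dosing. Gain or loss of signal was scored relative to DMSO controls using bidirectional curve fitting.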

[3] = target: human Vitamin D Receptor (VDR), VDR (gene 7421) (UniProt P11473); assay: ATG_VDR_TRANS: Attagene TRANS-FACTORIAL HepG2 Assay for human Vitamin D Receptor (VDR) (AID 2283022; active = hit-call score of the fitted dose curve at least 0.9, where 1 is the maximum)
How it was run: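 Steps: transfect HepG2 with GAL4-UAS-driven reporter constructs; dose compounds 24 h; isolate RNA, reverse-transcribe, PCR-amplify with 6-FAM-labelled primer extension and HpaI digestion; quantify fragments by capillary electrophoresis relative to DMSO.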

[4] = BSK_3C_SRB: Viability Assessment in the BioMAP Diversity Plus: 3C Assay (AID 2283023); settings: primary human endothelial cells (HUVEC);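 note: fitted both ways against DMSO so a hit may be signal rise or drop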
How it was run: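 Absorbance at 560 nm of sulforhodamine B-stained (0.1%) total protein served as a cytotoxicity readout in human umbilical vein endothelial cells, 24 h after chemical treatment. Signal was fitted bidirectionally relative to DMSO.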

[5] = read-out: Matrix Metallopeptidase 1 (MMP1), MMP1 (gene 4312); assay: BSK_BE3C_MMP1: BioMAP Diversity Plus: BE3C Assay for Matrix Metallopeptidase 1 (MMP1) Biomarker Activity (AID 2283024); settings: primary human bronchial epithelial cells; actives raise or lower the signal
How it was run: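 Human bronchial epithelial cells (BE3C system) exposed to compound for 24 h; MMP1 then quantified by ELISA. Activity was fitted in both directions relative to DMSO.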

[6] = BSK_3C_Vis: BioMAP Diversity Plus: 3C Assay for Morphology Visualization (AID 2283025); settings: primary human endothelial cells (HUVEC);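 note: fitted both ways so gain or loss versus DMSO counts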;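 for AC50: light microscopy image of cell morphology used as background control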
How it was run: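 Chemicals were added to primary human umbilical vein endothelium, cells were incubated 24 h, and morphology was then visualized by light microscopy. Gain or loss of signal was fitted bidirectionally relative to DMSO.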

[7] = read-out: Pselectin, SELP (gene 6403); assay: BSK_4H_Pselectin: BioMAP Diversity Plus: 4H Assay for Pselectin Biomarker Activity (AID 2283026); settings: primary human endothelial cells (HUVEC); actives raise or lower the signal
How it was run: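 ELISA read-out of P-selectin on human umbilical vein endothelium after 24 h of dosing. Values derive from bidirectional fitting relative to DMSO. Parallel SRB protein staining flagged overt cytotoxicity.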

[8] = BSK_4H_SRB: Viability Assessment in the BioMAP Diversity Plus: 4H Assay (AID 2283027); settings: primary human endothelial cells (HUVEC);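 note: cells exposed to compound for 24 h before staining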;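 for AC50: curves fitted both ways versus DMSO so AC50 may be loss or gain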
How it was run: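 Human umbilical vein endothelial cells, 24 h after chemical dosing; total protein measured by 0.1% sulforhodamine B staining after 10% TCA fixation, read at 560 nm. Bidirectional fitting against DMSO.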

[9] = BSK_BE3C_SRB: Viability Assessment in the BioMAP Diversity Plus: BE3C Assay (AID 2283028); settings: primary human bronchial epithelial cells
How it was run: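 Cells (human bronchial epithelial, primary) are treated with chemicals, and after 24 h the parallel cultures are fixed in 10% TCA. These are then stained with 0.1% SRB and read at 560 nm. Gain or loss of signal is fitted relative to DMSO.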

[10] = read-out: Thrombomodulin, THBD (gene 7056); assay: BSK_3C_Thrombomodulin: BioMAP Diversity Plus: 3C Assay for Thrombomodulin Biomarker Activity (AID 2283029); settings: primary human endothelial cells (HUVEC); actives raise or lower the signal
How it was run: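 Read-out is ELISA of thrombomodulin on human umbilical vein endothelium 24 h after chemical dosing. Gain or loss of signal is scored relative to DMSO. Overt cytotoxicity is checked in parallel cultures by sulforhodamine B staining.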

[11] = read-out: Urokinase-type plasminogen activator receptor (uPAR), PLAUR (gene 5329); assay: BSK_4H_uPAR: BioMAP Diversity Plus: 4H Assay for Urokinase-type plasminogen activator receptor (uPAR) Biomarker Activity (AID 2283030); settings: primary human endothelial cells (HUVEC); actives raise or lower the signal
How it was run: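 Cell-surface uPAR ELISA signal, measured 24 h after dosing human umbilical vein endothelial cells, was analyzed with bidirectional fitting relative to DMSO. Parallel SRB staining of total protein tracked overt cytotoxicity.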

[12] = read-out: Vascular endothelial growth factor receptor 2 (Homo sapiens) (UniProt P35968); assay: BSK_4H_VEGFRII: BioMAP Diversity Plus: 4H Assay for Vascular endothelial growth factor receptor 2 (VEGFR2) Biomarker Activity (AID 2283031); settings: primary human endothelial cells (HUVEC); actives raise or lower the signal;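 for AC50: cell-surface VEGFR2 protein level quantified by ELISA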
How it was run: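 ELISA read-out of VEGFRII in primary human umbilical vein endothelium, taken 24 h after chemical treatment. Responses are expressed relative to DMSO, with bidirectional fitting.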

[13] = read-out: Human Leukocyte Antigen - DR isotype (HLADR), HLA-DRA (gene 3122); assay: BSK_BE3C_HLADR: BioMAP Diversity Plus: BE3C Assay for Human Leukocyte Antigen - DR isotype (HLADR) Biomarker Activity (AID 2283032); settings: primary human bronchial epithelial cells; actives raise or lower the signal
How it was run: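 ELISA read-out of HLA-DR on human lung bronchial epithelial primary cells, measured 24 h post-dosing. Both increases and decreases were scored relative to DMSO vehicle.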

[14] = read-out: Vascular cell adhesion molecule 1 (VCAM1), VCAM1 (gene 7412); assay: BSK_4H_VCAM1: BioMAP Diversity Plus: 4H Assay for Vascular cell adhesion molecule 1 (VCAM1) Biomarker Activity (AID 2283033); settings: primary human endothelial cells (HUVEC); actives raise or lower the signal
How it was run: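 ELISA read-out of VCAM-1 on human umbilical vein endothelium 24 hours after chemical dosing; gain or loss of signal was fitted relative to DMSO, with sulforhodamine B staining of parallel cultures flagging overt cytotoxicity.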

[15] = read-out: Interferon-gamma inducible Protein 10 (IP10), CXCL10 (gene 3627); assay: BSK_BE3C_IP10: BioMAP Diversity Plus: BE3C Assay for Interferon-gamma inducible Protein 10 (IP10) Biomarker Activity (AID 2283034); settings: primary human bronchial epithelial cells; actives raise or lower the signal
How it was run: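 Chemical is dosed onto human lung bronchial epithelial primary cells, cultures are incubated 24 h, and IP-10 is then quantified by ELISA. Gain or loss of signal is fitted in both directions relative to DMSO.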

[16] = read-out: Monokine induced gamma interferon (MIG), CXCL9 (gene 4283); assay: BSK_BE3C_MIG: BioMAP Diversity Plus: BE3C Assay for Monokine induced gamma interferon (MIG) Biomarker Activity (AID 2283035); settings: primary human bronchial epithelial cells; actives raise or lower the signal;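 note: MIG protein measured by ELISA in BE3C cultures after 24 h of dosing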
How it was run: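 Primary human bronchial epithelial cells treated for 24 h; MIG levels measured by ELISA, fitted bidirectionally versus DMSO. Parallel SRB total-protein staining assessed cytotoxicity.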

[17] = read-out: Transforming growth factor beta 1 (TGFb1), TGFB1 (gene 7040); assay: BSK_BE3C_TGFb1: BioMAP Diversity Plus: BE3C Assay for Transforming growth factor beta 1 (TGFb1) Biomarker Activity (AID 2283036;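 note: TGF-b1 protein level measured by ELISA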); settings: primary human bronchial epithelial cells; actives raise or lower the signal
How it was run: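 Primary human lung bronchial epithelial cells; compound exposure 24 h; TGF-b1 by ELISA; bidirectional fit, DMSO baseline. Parallel SRB total-protein staining for cytotoxicity.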

[18] = read-out: Plasminogen activator inhibitor-1 (PAI1), SERPINE1 (gene 5054); assay: BSK_BE3C_PAI1: BioMAP Diversity Plus: BE3C Assay for Plasminogen activator inhibitor-1 (PAI1) Biomarker Activity (AID 2283037); settings: primary human bronchial epithelial cells; actives raise or lower the signal
How it was run: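 Primary human lung bronchial epithelial cells; chemical dosing; 24 h; PAI-1 measured by ELISA; bidirectional fit referenced to DMSO as negative control.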

[19] = read-out: urokinase plasminogen activator (uPA), PLAU (gene 5328); assay: BSK_BE3C_uPA: BioMAP Diversity Plus: BE3C Assay for urokinase plasminogen activator (uPA) Biomarker Activity (AID 2283038); settings: primary human bronchial epithelial cells; actives raise or lower the signal;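 note: uPA protein level quantified by ELISA in cell cultures; uPA read one day after compound addition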
How it was run: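 Bronchial epithelial cells (human, primary); chemical 24 h; uPA by ELISA; bidirectional fit vs DMSO. SRB (0.1%, after 10% TCA fixation, 560 nm) in parallel cultures for cytotoxicity.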

[20] = read-out: Urokinase-type plasminogen activator receptor (uPAR), PLAUR (gene 5329); assay: BSK_BE3C_uPAR: BioMAP Diversity Plus: BE3C Assay for Urokinase-type plasminogen activator receptor (uPAR) Biomarker Activity (AID 2283039); settings: primary human bronchial epithelial cells; actives raise or lower the signal;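 note: cells exposed to compound for one day before measurement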
How it was run: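 Human bronchial epithelial primary cells; chemical exposure 24 h; uPAR by ELISA; bidirectional fit vs DMSO control.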

Measured: AC50

Chain of human Vitamin D Receptor (VDR), VDR (gene 7421) (P11473 whole entry, looked up, the tested form may be a part): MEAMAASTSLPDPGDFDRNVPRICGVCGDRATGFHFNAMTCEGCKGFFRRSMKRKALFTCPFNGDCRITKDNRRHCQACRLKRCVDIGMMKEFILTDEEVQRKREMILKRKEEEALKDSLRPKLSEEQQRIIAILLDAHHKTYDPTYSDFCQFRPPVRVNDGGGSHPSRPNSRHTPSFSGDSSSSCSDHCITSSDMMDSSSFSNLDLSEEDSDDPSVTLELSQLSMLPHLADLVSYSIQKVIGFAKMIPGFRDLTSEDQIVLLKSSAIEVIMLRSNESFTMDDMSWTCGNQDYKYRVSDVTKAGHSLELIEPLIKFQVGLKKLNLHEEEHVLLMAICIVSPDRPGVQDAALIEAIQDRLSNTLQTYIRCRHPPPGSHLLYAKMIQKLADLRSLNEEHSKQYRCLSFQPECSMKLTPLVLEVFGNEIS

O=C1CN(N=Cc2ccc([N+](=O)[O-])o2)C(=O)N1
inactive: all assays above

CCCCCCCCCCCCCCO
active: [1] 30.4 µM | [2] 30.7 µM | [4] 31.3 µM | [6] 37.5 µM | [7] 33.1 µM | [8] 34 µM | [11] 32.6 µM | [12] 32.6 µM | [14] 34.2 µM
inactive: all other assays above

O=S(=O)(O)CCC(F)(F)C(F)(F)C(F)(F)C(F)(F)C(F)(F)C(F)(F)F
inactive: [1] | [2] | [3] | [4] | [5] | [7] | [8] | [9] | [10] | [11] | [12] | [13] | [14] | [15] | [16] | [18] | [19] | [20]
active: [5] 45.5 µM

CCCCCCCCN(C)C
inactive: all assays above

Nc1ccn([C@@H]2O[C@H](CO)[C@@H](O)[C@@H]2O)c(=O)n1
active: [4] 7.44 µM | [6] 39 µM | [11] 4.93 µM
inactive: all other assays above

OC(Cn1cncn1)(Cn1cncn1)c1ccc(F)cc1F
inactive: all assays above

OCc1c[nH]c2ccccc12
active: [4] 11.5 µM | [5] 0.297 µM | [6] 37.5 µM | [13] 3.97 µM | [15] 5.95 µM | [18] 0.0716 µM
inactive: all other assays above
